SENP7 inh: SENP7 protease inhibitors, primary screen, biochemical, luminescence, uHTS; recombinant SENP7, Z-RLRGG-aminoluciferin luminescence, 40 min; inhibition, % at 5 µM; 330,000 tested, 1.5% active; AID 434973, 2010;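 active = inhibition above about 50% at the single test dose, limit read from the data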;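 note: plate controls were DMSO with enzyme for no effect and no enzyme buffer wells for full effect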
Platelet DG rel: inhibitors of platelet dense granule secretion, primary screen, cell-based, MLPCN, human platelets. human platelet-rich plasma, SFLLRN dense granule ATP release, luminescence. 300,000 tested, 0.22% active. inhibition, %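 (compounds screened at 7.5 µM in platelet-rich plasma)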;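 active = mean replicate score, as percent of positive control, at or above 50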
SENP8 block-1: human SENP8 protease inhibitors, primary screen, biochemical, fluorescence, Nedd8 protein substrate, uHTS. AID 602440, 2012. Sentrin-specific protease 8 (Homo sapiens), Q96LD8. inhibition, % at 20 µM. 360,000 tested, 0.64% active. recombinant SENP8; in the data active = inhibition mostly above about 40%, no sharp cut-off; inactive = mostly below about 27%
Target sequence (Q96LD8 whole entry, looked up): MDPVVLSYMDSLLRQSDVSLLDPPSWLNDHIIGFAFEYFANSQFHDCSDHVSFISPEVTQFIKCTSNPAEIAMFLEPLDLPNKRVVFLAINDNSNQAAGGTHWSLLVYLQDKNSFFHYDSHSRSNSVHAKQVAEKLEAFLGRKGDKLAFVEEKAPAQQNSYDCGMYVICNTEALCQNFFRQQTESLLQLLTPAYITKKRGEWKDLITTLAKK
SENP8 block-2: SENP8 protease inhibitors, primary screen, biochemical, luminescence. 330,000 tested, 1.2% active. purified SENP8, Z-RLRGG-aminoluciferin cleavage. Sentrin-specific protease 8 (Homo sapiens), Q96LD8. AID 2540, 2010. inhibition, % at 10 µM; in the data active = inhibition above about 50%
SENP6 inh: SENP6 protease inhibitors, primary screen, biochemical, luminescence, uHTS; Sentrin-specific protease 6 (Homo sapiens), Q9GZR1; Recombinant SENP6 catalytic domain, aminoluciferin luminescence; inhibition, % at 10 µM; 330,000 tested, 1.8% active; AID 2599, 2010;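 active = inhibition above about 50% at the single tested dose, limit read from the data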;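 note: plate controls were DMSO wells with enzyme for no effect and DMSO wells lacking enzyme for full effect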
SENP8 conf: SENP8 protease inhibitors, retest, confirmation, biochemical, luminescence, single concentration | Recombinant SENP8, Z-RLRGG-aminoluciferin luminescence, 60 min | inhibition, % at 12.5 µM | 6,200 tested, 40% active | AID 488912, 2010 | shares compounds with SENP7 inh;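 active = mean inhibition across replicates above about 50%, limit read from the data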
SENP6 confirm: SENP6 protease inhibitors, confirmation, biochemical, luminescence, single concentration; shares compounds with SENP7 inh; recombinant SENP6, Z-RLRGG-aminoluciferin luminescence; inhibition, % at 12.5 µM; 6,200 tested, 58% active
SENP7 confirm: SENP7 protease inhibitors, retest, confirmation, biochemical, luminescence, single concentration; recombinant SENP7, Z-RLRGG-aminoluciferin luminescence, 40 min; inhibition, % at 12.5 µM; shares compounds with SENP7 inh; 6,200 tested, 69% active
Casp3 SENP sel: caspase-3 protease inhibitors, confirmation, selectivity assay for SENP inhibitor project, biochemical, single concentration | purified caspase-3, Z-DEVD-aminoluciferin luminescence, 60 min | shares compounds with SENP7 inh | inhibition, % at 12.5 µM | 6,200 tested, 60% active | AID 488918, 2010;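 active = mean inhibition above about 50%, limit read from the data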;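 note: plate controls were enzyme with DMSO for no effect and wells without caspase-3 for full effect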
Target sequence (P42574 28-227 limits assumed): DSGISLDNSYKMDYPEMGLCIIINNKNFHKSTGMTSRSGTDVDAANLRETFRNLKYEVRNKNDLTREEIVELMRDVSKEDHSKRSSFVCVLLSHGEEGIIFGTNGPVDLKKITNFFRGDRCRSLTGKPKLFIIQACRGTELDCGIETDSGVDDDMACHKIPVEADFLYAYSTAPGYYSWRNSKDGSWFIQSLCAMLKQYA
Luc interf: luminescence interference (SENP counter-screen). 6,200 tested, 39% active. Pre-incubated SENP8/Z-RLRGG-aminoluciferin, luciferase luminescence interference. shares compounds with SENP7 inh. inhibition, % at 12.5 µM;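 active = mean inhibition above about 50% when retested at one dose, limit read from the data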;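 note: plate controls were DMSO wells with completed reaction for no effect and substrate without enzyme for full effect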
An asterisk follows results filed as active; . = no result shown. A selection: hits, their analogues and other compounds. The true share with any hit is near 2.4%.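 Rule for the calls, unless noted: active = mean inhibition above about 50% in the one-dose retest (limit read from the data); inactive = the rest.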

SMILES	SENP7 inh	Platelet DG rel	SENP8 block-1	SENP8 block-2	SENP6 inh	SENP8 conf	SENP6 confirm	SENP7 confirm	Casp3 SENP sel	Luc interf
COc1ccc(-c2cc(-c3ccc(OC)cc3)[nH]n2)cc1	-1	-1	12	6	-19	.	.	.	.	.
CCN1C=CC(=C2C(=O)c3ccccc3C2=O)C=C1	86*	53*	17	76*	88*	-22	86*	100*	96*	89*
CCOC(=O)c1sc(NC(=O)c2cc3ccccc3o2)nc1C	34	7	-402	10	-36	.	.	.	.	.
Cc1ccccc1CC(=O)N1CC(C)OC(C)C1 (configuration not stated)	10	1	-1	-3	-6	.	.	.	.	.
COc1ccc(C(=O)Nc2nc3ccccc3[nH]2)cc1	97*	-3	2	93*	97*	8	95*	101*	96*	60*
O=C(Nc1ccc2c(c1)OCCO2)c1ccccc1	79*	29	5	61*	68*	4	61*	90*	87*	68*
Cc1ccc(/C=C2/C(=O)c3ccc(C(=O)O)cc3C2=O)o1	.	12	11	.	.	.	.	.	.	.
COc1ccc(-c2ccc(-c3noc(-c4ccccc4F)n3)c(OC)n2)cc1	.	6	-284	.	.	.	.	.	.	.
CCCC(=O)Nc1nnc(S(=O)(=O)N(C)Cc2ccco2)s1	4	-4	-27	6	18	.	.	.	.	.
CC(=O)Nc1ccc(Nc2ccc3nonc3c2[N+](=O)[O-])cc1	-12	1	31	-1	5	.	.	.	.	.
O=C(Nc1scc(-c2ccccc2)c1C(=O)O)c1ccco1	44	0	-94	47	71*	62*	60*	87*	83*	76*
COc1ccc(-c2cc(-c3cc(C)ccc3O)[nH]n2)cc1	61*	-1	-1	56*	72*	75*	74*	88*	19	39
Cc1[nH]n(-c2ccccc2)c(=O)c1C(c1cccc([N+](=O)[O-])c1O)c1c(C)[nH]n(-c2ccccc2)c1=O	31	-2	33	1	28	.	.	.	.	.
NC(=S)N=Nc1c(O)[nH]c2ccc(F)cc12	-5	7	34	-1	-12	.	.	.	.	.
Cc1cc(N(C)N)nc(NC(=O)NS(=O)(=O)c2ccccc2Cl)n1	2	3	17	-2	1	.	.	.	.	.
N#Cc1c(N2CCCC2)nsc1-c1ccccc1	20	.	-24	42	60*	30	34	25	44	52*
O=C1/C(=C/c2cccnc2)Sc2ccccc21	-6	0	-5	-6	16	.	.	.	.	.
Cn1nnc2cc(NC(=O)Nc3cccc(C(F)(F)F)c3)ccc21	1	3	-10	4	28	.	.	.	.	.
c1ccc2c(c1)oc1c(Nc3ccc4c(c3)OCCO4)ncnc12	92*	4	-97	85*	92*	22	79*	90*	60*	23
CC(C)c1cc(C(=O)Nc2cccc(Cl)c2)no1	91*	10	18	89*	89*	94*	96*	102*	92*	88*
O=S(=O)(c1ccc(F)c(F)c1F)N1CCN(C(=S)Nc2ccccc2)CC1	9	-1	12	3	6	.	.	.	.	.
CC(C)(C)c1cc(C(=O)N/N=C/c2ccc(-c3ccccc3[N+](=O)[O-])o2)n[nH]1	22	1	30	43	52*	-6	3	-6	-12	-6
N=C1S/C(=C\c2ccco2)C(=O)N1c1nccs1	-6	0	14	53*	58*	-14	-1	23	31	2
O=S(=O)(Nc1nc2ccccc2nc1N1CCc2ccccc2C1)c1ccc(Br)cc1	.	.	-297	.	.	.	.	.	.	.
CCOC(=O)c1c(Nc2ccccc2)sc(/C=C2\C=Nc3ccccc32)c1O	3	1	-121	2	-3	.	.	.	.	.
SMILES	SENP7 inh	Platelet DG rel	SENP8 block-1	SENP8 block-2	SENP6 inh	SENP8 conf	SENP6 confirm	SENP7 confirm	Casp3 SENP sel	Luc interf
CC(/C=C1\SC(=S)N(NC(=O)c2ccccc2C)C1=O)=C\c1ccccc1	-6	5	27	-6	-19	.	.	.	.	.
Nc1ccccc1Sc1nc2ccccc2[nH]1	23	0	-6	57*	61*	61*	58*	84*	86*	72*
Nc1nn(-c2cccc(F)n2)cc1-c1ccccc1	92*	2	7	84*	87*	-28	81*	97*	83*	27
Cc1nn2c(N)c(-c3ccccc3)cnc2c1-c1ccc(Cl)cc1	5	0	-301	-1	2	.	.	.	.	.
Cc1cc(=O)[nH]c(N/N=C/c2sccc2C)n1	56*	17	2	23	64*	41	39	79*	81*	49
COc1cc2c(C#N)c(N3CCN(C)CC3)nc(N)c2c(N)n1	55*	11	-275	1	59*	-16	-4	-6	-3	-13
CC(O)(c1ccc(F)c(F)c1)c1nc(-c2cccc(C#N)c2)cs1 (configuration not stated)	.	.	12	.	.	.	.	.	.	.
Cc1ccc(-c2nc3ccccc3c(=O)o2)cc1	45	-1	-16	7	54*	39	32	47	22	33
CC(C)(C)c1ccc(C(=O)NCCOc2ccccc2F)cc1	72*	4	14	59*	74*	5	69*	90*	52*	47
Cc1cc(C(=O)COc2cccc3cccnc23)c(C)n1C	29	-2	-127	13	79*	8	7	7	10	9
O=Cc1ccc(-c2nc3ccccc3s2)o1	80*	6	-358	70*	63*	-3	70*	87*	82*	23
CC(/C=N/N1CCN(c2ccccc2)CC1)=C\c1ccco1	98*	24	16	95*	96*	10	87*	91*	71*	17

Screens: PubChem BioAssay, several laboratories
